This excerpt belongs to a sample that is enriched for hits.
Pf Dd2 inh = Plasmodium falciparum Dd2 growth inhibition | P. falciparum Dd2 growth, SYBR Green, 72 h | Potency, µM (titrated, usually from 28.9 µM), actives largely listed as inhibitors | 4.3% of 120,000 active | AID 1347417; active = well fitted inhibition curve with a large enough effect; also: nearly all actives have a fitted effect of over 65% in size
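Infected erythrocytes (Dd2, 0.3% parasitemia, 2.5% hematocrit final) are added to compound in RPMI-1640/Albumax II medium, grown 72 h at 37C in low oxygen, then lysed with saponin/Triton-X containing SYBR Green and read by fluorescence.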
Large screens that a line does not name were inactive.

CN1C(=O)C2(CCN(C(=O)Nc3ccccc3F)C2)c2ccccc21 (stereo not drawn)	none
CCOC(=O)c1cccc(NC(=O)C2CCCN(S(=O)(=O)c3cc(Br)cc4c3N(C(=O)CC)CC4)C2)c1 (stereo not drawn)	none
CCc1nc(C)c(CC(=O)NCc2cc(F)cc3c(C)c(CC)[nH]c23)c(=O)[nH]1	none
O=C(c1ccc(-n2cnnn2)cc1O)N1CCCC(CCc2ccc(F)cc2)C1 (stereo not drawn)	Pf Dd2 inh 13µM
COc1ccc(C(=O)c2cn(CC(=O)Nc3cc(OC)cc(OC)c3)c3ccc(OC)cc3c2=O)cc1	none
COc1ccc(NC(=O)c2ccc3c(c2)c(C)c(C)n3Cc2ccc(F)cc2)cc1	none
O=C(NCCCn1ccnn1)[C@H]1CNC[C@@H](C(=O)N2CCCC2)C1	none
O=C(N[C@H](c1ccccn1)C1CC(O)C1)c1cccc(Cn2cccn2)c1 (stereo partly drawn)	none
Cc1cc(N2CCC(NCc3nc[nH]c3C)CC2)nc(-c2ccccc2O)n1	Pf Dd2 inh 10µM
CCCCN1C(=O)C(O)(CC(=O)c2ccc(C(C)(C)C)cc2)c2ccccc21 (stereo not drawn)	Pf Dd2 inh 1.3µM
Cc1ccc(C(=O)N2CCc3n[nH]c(=O)n3CC2)cc1F	none
COc1ncccc1-c1cc(-c2c(C)noc2C)c2cncn2c1	Pf Dd2 inh 10µM
Cc1cc(Nc2ccc(F)cc2)nc(-n2nc(C)cc2C)n1	Pf Dd2 inh 11µM
COc1ccc(-c2onc(C)c2C)cc1S(=O)(=O)NC1CCCCC1	none
CCOc1ccc(NCc2cccn2-c2nnc(N3CCC(C(=O)NC(C)c4ccccc4)CC3)s2)cc1 (stereo not drawn)	none
Cn1c(=O)n(C)c2cc(CNCc3ccccc3)ccc21	none
Cc1nc(CN2C(=O)OC3(CCN(C(=O)Cc4ccc(O)cc4)CC3)C2(C)c2ccccc2)cs1 (stereo not drawn)	none
Cc1cccc(Nc2nc(-c3ccccc3)nc3ccccc23)c1	none
O=C(Cn1cccc1-c1nc(-c2ccc(F)cc2)no1)NCc1ccc2c(c1)OCO2	none
COCCNC(=O)[C@H]1C[C@H](Oc2ccccc2)CN1C(=O)c1cccc(F)c1	none
Cc1ccc(NC(=O)C2CCN(C(=O)c3sc4nc[nH]c(=O)c4c3C)CC2)cc1F	none
Cc1oc2c(c1C(=O)N1CCN(C3CCCC3)CC1)CN(Cc1cccc(F)c1)CC2	Pf Dd2 inh 8.9µM
O=C(Cn1nc2c(cc1=O)CCCCC2)NC1CCS(=O)(=O)C1 (stereo not drawn)	none
O=C(N[C@H]1CCN2C(=O)c3cc(-c4cccc(C(F)(F)F)c4)ccc3NC(=O)[C@@H]2C1)c1ccncc1	none
Cn1nc(C2CCCNC2)n(Cc2ccccc2)c1=O (stereo not drawn)	none
O=C(Nc1ccccc1)N1CC(n2cc(C(=O)N3CCOCC3)nn2)C1	none
COc1ccc(CCNC(=O)c2ccc(Cn3c(=O)[nH]c4cc(OC)c(OC)cc4c3=O)cc2)cc1OC	none
Cc1cccc(NC(=O)C(=O)NCC(c2cccnc2)N2CCN(Cc3ccccc3)CC2)c1 (stereo not drawn)	Pf Dd2 inh 7.94µM
Cn1c(CN2CCN(c3ncccc3C#N)CC2)nnc1C1CC(N)C1 (stereo not drawn)	none
CN(C)c1ccc(C(=O)N2CCC3(CC2)NC(=O)N(c2ccc(F)cc2)N3)cc1	none
COc1ccc(-c2cc(C[C@@H]3CC[C@H](O)[C@@H](CNC(=O)Nc4ccccc4)O3)no2)cc1	none
O=C(Cc1ccc(O)cc1)N1Cc2ccccc2CC2(CCN(Cc3ccncc3)C2)C1 (stereo not drawn)	Pf Dd2 inh 7.94µM
CCCNC(=O)N1CCOc2ccc(CN3CCc4ccccc4C3)cc2C1	none
O=C(C1CC1)N1CCC(O)(c2csc(CN3CCc4ccccc4C3)n2)CC1	none
COc1ccc(C2Cn3nnc(C(=O)NC4CCCCCCC4)c3CO2)cc1 (stereo not drawn)	Pf Dd2 inh 8.9µM
Cc1cccc(OCCc2noc(C3CCN(C(=O)NC4CCCCC4)C3)n2)c1 (stereo not drawn)	none
COc1ccccc1CNc1nc2ccccc2c2nc(-c3cccc(C)c3)nn12	none
Cc1ccn2c(NC(=O)c3cccc(Cl)c3)c(-c3ccccc3)nc2c1	none
CCOc1ccc(C(=O)Nc2cccc(-c3nnc4n3CCCC4)c2)cc1	Pf Dd2 inh 1.6µM
CCOc1ccc(S(=O)(=O)N(CC(=O)NCCSc2ccccc2)c2ccccc2)cc1	none
CCOC(=O)c1noc2nc(C)n(Cc3cccc([N+](=O)[O-])c3)c(=O)c12	none
CC(C)NC(=O)N1CCC2(CC1)CN(Cc1ccncc1)Cc1ccccc1O2	none
COCCCNC(=O)c1ccc2c(=O)n(Cc3ccc(OC)cc3)c(=O)[nH]c2c1	none
Cc1nc(-c2cccc(S(=O)(=O)N3CCC(C(=O)NCc4ccccc4Cl)CC3)c2)no1	none
CC(=O)N1CCc2c(sc3c2c(=O)n(-c2cc(Cl)ccc2C)c(=O)n3Cc2ccccc2F)C1	Pf Dd2 inh 10µM
CCCC(=O)N1CCC2(CC1)NCCc1c2[nH]c2ccc(OC)cc12	none
Cn1ccnc1C(=O)N1CC(c2noc(C3CCCN3CC3CC3)n2)C1 (stereo not drawn)	none
COc1ccc(N2CCN(C(=O)CCS(=O)(=O)c3cc4c(cc3Cl)NC(=O)CO4)CC2)cc1	none
CCN(C(=O)COc1cc(=O)n(C)c2ccccc12)c1cccc(C(F)(F)F)c1	none
Cc1noc2c(-c3cn[nH]c3)cc(-c3ccccc3)nc12	none
CCCCOc1ccc(C(=O)N2CCN(CCc3ccccn3)CC2)cc1	none
Cc1cccc(NC(=O)CN(C)S(=O)(=O)c2ccc3c(c2)c(=O)n(C)c(=O)n3C)c1C	none
Cc1cccc(C(=O)Nc2cc3nn(-c4ccc(C(C)C)cc4)nc3cc2C)c1	none
COc1ccc(CCNC(=O)c2ccc3c(c2)N(Cc2ccc(Cl)cc2)C(=O)c2ccccc2S3)cc1OC	Pf Dd2 inh 7.94µM
O=C(c1ccncc1)N1CCC(c2noc(-c3cnccn3)n2)C1 (stereo not drawn)	none
COCCOCC(=O)N1CCOc2ccc(CN3CCc4ccccc4C3)cc2C1	Pf Dd2 inh 11µM
CO[C@H]1C(=O)N(C2CCN(C(=O)c3cnccn3)CC2)[C@H]1c1ccncc1	none
Cc1nn(CC(=O)N2CCN(c3ccc(Cl)cc3)CC2)c(=O)c2cccn12	none
Cc1ccsc1CN1CCOc2cc([S+](=O)([O-])N(C)C)ccc2C1	none
c1csc(CN2Cc3[nH]cnc3C[C@H]2c2nc(-c3ccncc3)no2)c1	none
CCn1ccnc1CN(C)C(=O)c1ccc(OC2CCN(S(=O)(=O)N(C)C)CC2)cc1	none
O=C(COc1cccc(Cl)c1)N1CCC(c2nc3ccccc3o2)CC1	none
CCCN(C)c1nccnc1OC1CCN(C(=O)C2CCOCC2)C1 (stereo not drawn)	none
COCCCNC(=O)c1ccc(Cn2c(=O)c3ccccc3n(Cc3c(C)cc(C)cc3C)c2=O)cc1	none
Cc1cnc(CCNC(=O)COc2ccccc2)n1C1CCC1	Pf Dd2 inh 3.2µM
CS(=O)(=O)c1ccc(OCC2(CNS(=O)(=O)c3ccc(Cl)cc3)C[C@@H](O)[C@@H](O)C2)cc1 (stereo partly drawn)	none
CCS(=O)(=O)N1CC(=O)N(c2cccc(C)c2C)C(C)(C(=O)NC2CCCCCC2)C1 (stereo not drawn)	none
CN(CC1CCOCC1)S(=O)(=O)c1ccccc1F	none
CC(C)CCNc1nc(Nc2ccccc2)c2cnn(C)c2n1	Pf Dd2 inh 10µM
CC(C)(C)C1CCc2c(sc3nc(-c4cc5cc(Cl)ccc5oc4=O)[nH]c(=O)c23)C1 (stereo not drawn)	none
Cc1nn(-c2ccccn2)c(C)c1[C@@H]1C=C[C@@H](NC(=O)CC(C)(C)CC(=O)O)C1	none
CCCCS(=O)(=O)c1oc(-c2ccc(F)cc2)nc1S(=O)(=O)c1ccccc1	none
Cc1nnc(NC(=O)c2nc(SCc3ccccc3F)ncc2Cl)s1	none

High-throughput results deposited in PubChem BioAssay by National Center for Advancing Translational Sciences (NCATS).
